Cruzain Triton = blocks cruzain activity in presence of Triton detergent. P25779. purified cruzain, Z-FR-AMC fluorescence, 0.01% Triton. Potency, µM, hits mostly inhibitors. 0.43% of 200,000 active; note: nearly all actives have a fitted effect of over 40% in size
Target sequence (P25779 123-467 limits assumed): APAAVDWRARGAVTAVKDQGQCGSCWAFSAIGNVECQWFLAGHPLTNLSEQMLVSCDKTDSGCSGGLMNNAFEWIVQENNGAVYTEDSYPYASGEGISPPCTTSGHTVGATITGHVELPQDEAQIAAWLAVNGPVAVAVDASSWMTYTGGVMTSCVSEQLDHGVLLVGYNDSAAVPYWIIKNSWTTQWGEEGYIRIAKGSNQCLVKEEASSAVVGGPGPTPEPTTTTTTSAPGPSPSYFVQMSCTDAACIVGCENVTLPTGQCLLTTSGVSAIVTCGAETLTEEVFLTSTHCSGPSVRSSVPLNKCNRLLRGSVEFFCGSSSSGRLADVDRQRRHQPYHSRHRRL
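Steps: dispense cruzain (1.5 nM final) in acetate buffer pH 5.5 with DTT and 0.01% Triton X-100; pin-transfer compounds; incubate 15 min RT; add Z-FR-AMC (2 uM final); read fluorescence every 30 s, using the 60 s intensity change.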
Cruzain noTriton = blocks cruzain activity in detergent-free assay | P25779 | purified cruzain, Z-FR-AMC fluorescence, no detergent | Potency, µM, usual class: inhibitors | 2.3% of 200,000 active | AID 1476; note: nearly all actives have a fitted effect of over 40% in size
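Detergent-free condition (0.00005% Triton X-100) in acetate buffer pH 5.5 with DTT. 1.5 nM enzyme and compound were pre-mixed 15 min, then 2 uM Z-FR-AMC substrate added; reaction progress from fluorescence change between first and third reads (60 s).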
NS1 function inh = inhibitors of influenza NS1 protein function | Potency, µM (doses to about 46.1 µM) | 0.4% of 270,000 active | AID 2326; calls by dose curve; note: actives are rising curves; nearly all actives have a fitted effect of over 50% in size
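Read-out: OD600 growth recovery of NS1-expressing budding yeast. Cells grown overnight at 30C in -URA glucose medium, washed, resuspended and diluted 1:100 in 2% galactose assay medium, pH 6.0. Same strain lacking NS1 served as positive control.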
Of the large screens only hits and unclear results are named; the others gave an inactive call. Only a selection was taken, and hits are over-represented in it overall. Unless noted, calls come from the whole dose curve; as a rule, active = well fitted curve in the direction sought with a large enough effect; inconclusive = small, poorly fitted or top-dose-only effect, or another doubt; inactive = no such curve, though single readings can be large; an effect the other way counts as inactive or inconclusive.

Cc1cc(C(=O)CSc2nc3ccccc3[nH]2)c(C)n1Cc1ccco1	Cruzain noTriton 25µM
COC(=O)CSc1nc(N)c2c3c(sc2n1)C(c1ccccc1)SC(c1ccccc1)C3 (configuration not stated)	Cruzain Triton inconclusive, Cruzain noTriton 13µM
CC(=O)OC(C)C	none (no result: NS1 function inh)
CCN(CC)CCn1c(-c2ccccc2)nc2c(NC3CCCCC3)nc(C)nc21	none (no result: NS1 function inh)
O=C(Nc1ccc(N2CCCC2)cc1)c1ccc(Br)cc1	none (no result: Cruzain Triton, Cruzain noTriton)
CC(C)c1nn2c(=O)cc(COC(=O)c3ccc(NC(=O)c4cccs4)cc3)nc2s1	none (no result: NS1 function inh)
COC(=O)/C(=C1/OC(=O)C(c2ccccc2)=C1O)c1ccccc1	none (no result: NS1 function inh)
CCc1ccc2oc(-c3cc(NC(=O)c4cc(OC)c(OC)c(OC)c4)ccc3O)nc2c1	none (no result: NS1 function inh)
COc1ccc(C2CC(=O)N3CN(C4CCCCC4)CSC3=C2C#N)cc1 (configuration not stated)	Cruzain Triton 20µM (no result: NS1 function inh)
CC(=O)c1ccc(Oc2nc(C)nc3c2oc2ccccc23)cc1	Cruzain noTriton inconclusive (no result: NS1 function inh)
CS(=O)(=O)N1CCC2(CC1)CN(c1ncccn1)C2	Cruzain noTriton 16µM (no result: NS1 function inh)
CC(=O)Nc1ccc(C2Sc3ccccc3NC3=C2C(=O)c2ccccc23)cc1 (configuration not stated)	none (no result: NS1 function inh)
COc1ccc(-c2cc(-c3cccs3)c(C#N)c(SCC(=O)NCc3ccccc3)n2)cc1	Cruzain noTriton 7.9µM
CN(C)C(=O)c1ccc2c(c1[N+](=O)[O-])C(=O)c1ccccc1C2=O	none
Cc1nc(NC2=NCN(CCCN3CCOCC3)CN2)nc2c(C)cccc12	Cruzain Triton inconclusive, Cruzain noTriton 25.1µM
CCCOc1ccc(-c2c(C(=O)N/N=C/c3ccc(OC)cc3)nnn2-c2nonc2N)cc1	Cruzain noTriton inconclusive
CC(C)c1ccc2oc(-c3ccc(NC(=O)c4ncn[nH]4)cc3)nc2c1	Cruzain noTriton 12.6µM
CCC(=O)C(C(=O)OC)[C@H](CCc1ccccc1)NC(=O)OC (some centres not stated)	none (no result: NS1 function inh)
CCCCN=C1NN=C(c2cc3ccccc3o2)CS1	Cruzain noTriton 7.9µM
COC(=O)c1sc(NC(=O)c2cc(-c3ccccc3)nc3ccccc23)c(C#N)c1C	none
COc1cc2c(C#N)c(N3CCCCC3)nc(N)c2c(N)n1	none
Cc1cccc([N+](=O)[O-])c1C	none (no result: NS1 function inh)
COc1cccc(-c2nc(NC3CC3)c3ccccc3n2)c1	none (no result: NS1 function inh)
O=c1oc2ccccc2cc1-c1csc(Cc2nc(-c3ccc(Cl)cc3)cs2)n1	Cruzain noTriton 10µM
COc1cccc(C2CC(=O)N3CN(C4CCCCC4)CSC3=C2C#N)c1 (configuration not stated)	Cruzain Triton 28µM (no result: NS1 function inh)
COC(=O)c1cc2sc(Cl)cc2n1CC(=O)NCCC(C)C	Cruzain noTriton 25µM
C=C(C)CSc1nnc([C@@H](N)Cc2ccccc2)o1	none (no result: Cruzain Triton, Cruzain noTriton)
Cc1ccc2c(c1)c1c3n2CCN(C(=O)c2cccc(C(F)(F)F)c2)C3CCC1 (configuration not stated)	Cruzain noTriton 0.63µM (no result: NS1 function inh)
CCCCCCCCCCCCCCC(C(=O)O)C(O)(CC(=O)OC)C(=O)O (configuration not stated)	none (no result: NS1 function inh)
CC1=NN2C(=N)/C(=C\c3cc(C)n(Cc4ccccc4)c3C)C(=O)N=C2S1	none (no result: Cruzain Triton, Cruzain noTriton)
CSc1cccc(-c2nnc(NC(=O)c3ccc4c(c3)OCCO4)o2)c1	none (no result: NS1 function inh)
CC1=N/C(=C\c2ccc([N+](=O)[O-])cc2)C(=O)N1c1ccc(Br)c(C)c1	Cruzain noTriton 7.94µM
COCC(=O)OCC(=O)Nc1cc(C)c(C)cc1[N+](=O)[O-]	none
COC(=O)c1ccccc1C[C@]1(C(=O)OC)C=C[C@H](C)[C@@H](c2ccccc2)N1C(=O)C(F)(F)F	none (no result: NS1 function inh)
CN1CSC2=C(C#N)C(c3cccc(OCc4ccccc4)c3)CC(=O)N2C1 (configuration not stated)	none
CCN(CC)S(=O)(=O)c1ccc2c(c1)N(CC(=O)Nc1c(C)cccc1C)C(=O)C1CCCN21 (configuration not stated)	none (no result: NS1 function inh)
OCc1ccc(-c2ccc(-c3ccc(CO)s3)o2)s1	Cruzain noTriton inconclusive (no result: NS1 function inh)
O=C(Cc1ccccc1)Nc1cccc(N2CCCC2)c1	Cruzain noTriton 25µM, NS1 function inh inconclusive
C[C@@](N)(Cc1ccc(O)c(O)c1)C(=O)O	none (no result: NS1 function inh)
CCSc1nnc([C@H](Cc2ccccc2)NC(=O)OC(C)(C)C)o1	none
Cc1cccc(C(=O)Nc2ccc(OCc3cc(=O)n4ccsc4n3)cc2)c1	none (no result: NS1 function inh)
CCN(CC)CCCNC(=S)N1CCn2c(nc3ccccc32)C1	Cruzain Triton 13µM
C[C@@H]1CC[C@]2(C(=O)O)CC[C@]3(C)C(=CCC4[C@@]5(C)C[C@@H](O)[C@H](O)[C@@](C)(CO)C5[C@H](O)C[C@]43C)C2[C@H]1C (some centres not stated)	Cruzain noTriton inconclusive (no result: NS1 function inh)
Cc1oc2cc3oc(=O)c(CCC(=O)NCCc4ccccc4F)c(C)c3cc2c1C	none (no result: NS1 function inh)
CCC1CCCCN1C(=O)Cn1c(=O)n(CCCCCC(=O)NCc2ccc(F)cc2)c(=O)c2sccc21 (configuration not stated)	none (no result: NS1 function inh)

Screening data deposited in PubChem by National Center for Advancing Translational Sciences (NCATS).
